Structures can show the parent of a compound that is named as a salt. About 180 (8.6%) of roughly 2,100 compounds showed an effect of 50% or more. Only a selection was taken, and strong results are over-represented in it overall.
These compounds were tested on MOLM1 and UCSD/AML1 (averaged) (assay: cell viability relative to DMSO control (POC); higher = less growth inhibition). Details: 1 µM; 72 h.
Description: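 Primary viability screen in the 3q26 EVI1-high AML cell lines MOLM1 and UCSD/AML1 (1.5e3 cells/well, 384-well), compounds at 1 uM for 72 h. ATP CellTiter-Glo read-out given as percent of viable cells over DMSO control (POC), averaged over duplicates. DMSO was the negative control and 5 uM etoposide the positive control. This mapping covers the MicroSource Spectrum and Selleck anticancer libraries (drug names).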

Structure (SMILES) | cell viability [%]
CC[C@]1(O)C[C@H]2CN(CCc3c([nH]c4ccccc34)[C@@](C(=O)OC)(c3cc4c(cc3OC)N(C=O)[C@H]3[C@@](O)(C(=O)OC)[C@H](OC(C)=O)[C@]5(CC)C=CCN6CC[C@]43[C@@H]65)C2)C1 [Vincristine Sulfate] | 7.83
CC[C@]1(O)C[C@H]2CN(CCc3c([nH]c4ccccc34)[C@@](C(=O)OC)(c3cc4c(cc3OC)N(C=O)[C@H]3[C@@](O)(C(=O)OC)[C@H](OC(C)=O)[C@]5(CC)C=CCN6CC[C@]43[C@@H]65)C2)C1 | 11.3
COc1ccc2c(=O)c(-c3ccc(O)cc3)coc2c1 | 84.7
CC(C)c1c(O)ccc2c1CC[C@H]1C(C)(C)CCC[C@]21C | 90.4
COC(=O)C(O)c1ccccc1 (stereo not drawn) | 106
O=c1cc(-c2ccc(O)cc2)oc2cc(O[C@@H]3O[C@H](CO)[C@@H](O)[C@H](O)[C@H]3O[C@@H]3OC[C@](O)(CO)[C@H]3O)cc(O)c12 | 119
COc1ccc2c(=O)c(CC(=O)O)coc2c1 | 98.6
N=C(N)NC(=N)Nc1ccccc1 | 99.7
O=C(O)c1nc2cc(Cl)c(Cl)cc2nc1O | 98.3
CC(C)CCC[C@@H](C)[C@H]1CC[C@H]2[C@@H]3CC[C@H]4C[C@H](O)CC[C@]4(C)[C@H]3CC[C@]12C | 110
Cc1ccc(S(=O)(=O)C=CC#N)cc1 | 1.01
Cc1ccc(O)c([C@H](CCN(C(C)C)C(C)C)c2ccccc2)c1 | 92.5
C=CC[S+]([O-])C[C@H](N)C(=O)O (mixture of isomers) | 89.6
CCN(CC)C(=S)SSC(=S)N(CC)CC | 5.82
CCN(CC)C(=S)SSC(=S)N(CC)CC [Disulfiram (Antabuse)] | 1.33
CC1=CC(=O)[C@H]2C(C)(C)CCC[C@]2(C)[C@@]1(O)CCc1ccoc1 | 110
COC(=O)CC[C@@H](C)[C@H]1CC[C@H]2[C@@H]3[C@H](O)C[C@@H]4C[C@H](O)CC[C@]4(C)[C@H]3C[C@H](O)[C@]12C | 95.2
C[C@@H]1CCN(C(=O)CC#N)C[C@@H]1N(C)c1ncnc2[nH]ccc12 | 72.1
O=C(O)c1cc(-c2ccc(F)cc2F)ccc1O | 112

Structure (SMILES) | cell viability [%]
CNC(=O)c1ccccc1Sc1ccc2c(/C=C/c3ccccn3)n[nH]c2c1 [Axitinib] | 19.1
C[C@H]1CC2C3CCC4=CC(=O)C=C[C@]4(C)[C@@]3(F)[C@@H](O)C[C@]2(C)[C@@]1(O)C(=O)COP(=O)(O)O (stereo partly drawn) | 72.3
COc1c(-c2coc3cc4c(cc3c2=O)CC(OC(C)=O)C(C)(C)O4)ccc2c1C=CC(C)(C)O2 (stereo not drawn) | 88.7
Fc1cc(-c2cccc3ncc(-c4cnn(C5CCNCC5)c4)nc23)cc(F)c1CN1CCOCC1 | 24.6
CCC(C(N)=O)c1ccccc1 (stereo not drawn) | 109
COc1cc(O)ccc1C(C)=O | 97.9
CC(C)=CCC1=C(O)C(=O)c2ccccc2C1=O | 118
N[C@@H](CSCSC[C@H](N)C(=O)O)C(=O)O | 99.3
CN(c1ncccc1CNc1nc(Nc2ccc3c(c2)CC(=O)N3)ncc1C(F)(F)F)S(C)(=O)=O | 58.6
CS(=O)(=O)c1cccc(CNc2nc(Nc3ccc4c(c3)CCC(=O)N4)ncc2C(F)(F)F)c1 | 83.3
CC(=O)NCC(=O)N1[C@@H]2CC[C@H]1c1ccc(Nc3ncc(C(F)(F)F)c(NC4CCC4)n3)cc12 | 20.2
CC(=O)/C=C\[C@@H]1[C@@]2(C)CCCC(C)(C)C2CC[C@@]1(C)O (stereo partly drawn) | 99.2
COc1cc2c(cc1OC)-c1c(oc3cc(O)cc(O)c3c1=O)CO2 | 103
COC1=C(O)C(=O)c2c(cc3oc(C(C)=O)c(O)c3c2O)C1=O | 86.8
CCCCC(=O)Oc1ccccc1C(=O)O | 115
COC(=O)C[C@H]1C(C)(C)[C@@H](OC(C)=O)[C@@H]2CC3C4CC(=O)O[C@@H](c5ccoc5)[C@]4(C)CCC3[C@@]1(C)C2=O (stereo partly drawn) | 88.1
CCCCOc1ccc(C(=O)CCN2CCCCC2)cc1 | 104
Cc1cnc(Nc2ccc(OCCN3CCCC3)cc2)nc1Nc1cccc(S(=O)(=O)NC(C)(C)C)c1 | 13
CC1(C)[C@@H](O)CC[C@]2(C)[C@H]3C(=O)C=C4[C@@H]5C[C@@](C)(C(=O)O)CC[C@]5(C)CC[C@@]4(C)[C@]3(C)CC[C@@H]12 | 95.5

— the supplement of paper PMC11150407
